# ± gives the standard deviation of the averaged measurements.
# System: Serratia marcescens K904 PosmB-luxCDABE reporter (pMQ747)
# Experiment: PosmB-lux reporter fold induction (RLU/OD600 relative to no-compound control), highest over Biolog concentrations; higher = stronger reporter activation
# Settings: ΔrcsB mutant CMS5177; 4 h
# Protocol: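 Serratia marcescens K904 (wild type) or its isogenic ΔrcsB mutant, carrying the Rcs-dependent PosmB-luxCDABE reporter plasmid pMQ747, was grown in LB at OD600 0.1 in Biolog Phenotype MicroArray plates PM11-20 for 4 h at 30-32°C. Each compound is present at 3-4 proprietary concentrations (not stated); per the Fig. S1 legend the value given is the highest fold over those wells. Three independent trials.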
row,SMILES,PosmB-lux reporter fold induction
1,"NC(=O)NO [Hydroxyurea] (Biolog plate: PM15, well positions: H5-8)",13.9 ± 5.4
2,"NC(=O)c1cc[n+](CC2=C(C(=O)[O-])N3C(=O)[C@@H](NC(=O)[C@@H](c4ccccc4)S(=O)(=O)O)[C@H]3SC2)cc1 [cefsulodin] (Biolog plate: PM17, well positions: H1-4)",1.35 ± 0.096
3,"O=C(OC[C@H]1O[C@@H](OC(=O)c2cc(O)c(O)c(OC(=O)c3cc(O)c(O)c(O)c3)c2)[C@H](OC(=O)c2cc(O)c(O)c(OC(=O)c3cc(O)c(O)c(O)c3)c2)[C@@H](OC(=O)c2cc(O)c(O)c(OC(=O)c3cc(O)c(O)c(O)c3)c2)[C@@H]1OC(=O)c1cc(O)c(O)c(OC(=O)c2cc(O)c(O)c(O)c2)c1)c1cc(O)c(O)c(OC(=O)c2cc(O)c(O)c(O)c2)c1 [tannic acid] (Biolog plate: PM17, well positions: F9-12)",0.888 ± 0.24
4,"Nc1c2ccccc2nc2ccccc12 [9-Aminoacridine] (Biolog plate: PM14, well positions: B1-4)",1.19 ± 0.19
5,"CN[C@@H]1[C@H](O)[C@H](NC)[C@H]2O[C@@]3(O)C(=O)C[C@@H](C)O[C@H]3O[C@@H]2[C@H]1O [Spectinomycin] (Biolog plate: PM12, well positions: G1-4)",1.6 ± 0.68
6,"O=C(O)CN(CCN(CC(=O)O)CC(=O)O)CC(=O)O (Biolog plate: PM15, well positions: B5-8)",1.22 ± 0.17
7,"Cc1ccccc1C(OCCN(C)C)c1ccccc1 (centres undefined) [orphenadrine] (Biolog plate: PM20, well positions: B1-4)",1.4 ± 0.12
8,"C[C@H]1c2cccc(O)c2C(=O)C2=C(O)[C@]3(O)C(=O)C(C(N)=O)=C(O)[C@@H](N(C)C)[C@@H]3[C@@H](O)[C@@H]21 [Doxycycline] (Biolog plate: PM13, well positions: C5-8)",1.91 ± 0.69
9,"Nc1ccc(S(=O)(=O)Nc2ncccn2)cc1 [Sulfadiazine] (Biolog plate: PM12, well positions: E5-8)",1.84 ± 0.29
10,"[Cl-].[Cs+] [Cesium chloride] (Biolog plate: PM13, well positions: F1-4)",1.64 ± 0.47
11,"c1ccc(-c2nn(-c3ccccc3)[n+](-c3cccc4ccccc34)n2)cc1 [tetrazolium violet] (Biolog plate: PM20, well positions: B9-12)",0.262 ± 0.11
12,"CSCCC(N)C(=O)NO (racemic) [DL-methionine hydroxamate] (Biolog plate: PM17, well positions: F5-8)",5.25 ± 1.3
13,"CC1=CC(=O)c2ccccc2C1=O [Menadione] (Biolog plate: PM15, well positions: G9-12)",0.917 ± 0.14
14,"C[C@@H]1NC(=O)[C@@H](N)CNC(=O)[C@H](C2CCNC(=N)N2)NC(=O)/C(=C/NC(N)=O)NC(=O)[C@H](CNC(=O)CC(N)CCCN)NC1=O.N=C1NCC[C@H]([C@@H]2NC(=O)/C(=C/NC(N)=O)NC(=O)[C@H](CNC(=O)C[C@@H](N)CCCN)NC(=O)[C@H](CO)NC(=O)[C@@H](N)CNC2=O)N1 [Capreomycin] (Biolog plate: PM11, well positions: D1-4)",1.09 ± 0.081
15,"CN[C@@H]1[C@@H](O[C@H]2O[C@H](CO)[C@@H](N)[C@H](O)[C@H]2O)OC2C[C@@H](N)[C@@H](O[C@H]3[C@H](O)[C@@H](O)[C@H](N)C[C@@H]3N)OC2[C@@H]1O (some centres undefined) [apramycin] (Biolog plate: PM20, well positions: A5-8)",1.48 ± 0.21
16,"OB(O)O [Boric acid] (Biolog plate: PM14, well positions: C1-4)",23.8 ± 12
17,"O=C1CN(/N=C/c2ccc([N+](=O)[O-])o2)C(=O)N1 [Nitrofurantoin] (Biolog plate: PM14, well positions: E5-8)",1.19 ± 0.084

row,SMILES,PosmB-lux reporter fold induction
1,"CCCCCCCCCCCC[N+](C)(C)CCCS(=O)(=O)[O-] [lauryl sulfobetaine] (Biolog plate: PM19, well positions: G1-4)",1.4 ± 0.45
2,"CC1(C)S[C@@H]2[C@H](NC(=O)Cc3ccccc3)C(=O)N2[C@H]1C(=O)O [Penicillin G] (Biolog plate: PM12, well positions: A2-4)",1.02 ± 0.19
3,"N[C@H](CO)C(=O)O [D-serine] (Biolog plate: PM17, well positions: A2-4)",1.12 ± 0.081
4,"CO/N=C(\C(=O)N[C@@H]1C(=O)N2C(C(=O)O)=C(CSc3nc(=O)c(O)nn3C)CS[C@H]12)c1csc(N)n1 [Ceftriaxone] (Biolog plate: PM11, well positions: G1-4)",1.12 ± 0.14
5,"C[n+]1c2cc(N)ccc2cc2ccc(N)cc21.Nc1ccc2cc3ccc(N)cc3nc2c1 [Acriflavine] (Biolog plate: PM14, well positions: A2-4)",2.05 ± 0.23
6,"CN[C@@H]1[C@H](O[C@H]2[C@H](O[C@H]3[C@H](O)[C@@H](O)[C@H](NC(=N)N)[C@@H](O)[C@@H]3NC(=N)N)O[C@@H](C)[C@]2(O)CO)O[C@@H](CO)[C@H](O)[C@H]1O [dihydro-streptomycin] (Biolog plate: PM19, well positions: G5-8)",0.97 ± 0.18
7,"Oc1c(Cl)cc(Cl)c(Cl)c1Cc1c(O)c(Cl)cc(Cl)c1Cl [hexa-chlorophene] (Biolog plate: PM20, well positions: E9-12)",0.997 ± 0.31
8,"CC(Oc1ccccc1)C(=O)N[C@@H]1C(=O)N2[C@@H]1SC(C)(C)[C@@H]2C(=O)O (some centres undefined) [phenethicillin] (Biolog plate: PM19, well positions: F1-4)",1.15 ± 0.37
9,"CC1(C)S[C@@H]2[C@H](NC(=O)C(C(=O)O)c3ccccc3)C(=O)N2[C@H]1C(=O)O (some centres undefined) [Carbenicillin] (Biolog plate: PM14, well positions: G5-8)",1.05 ± 0.096
10,"COc1cc(NS(=O)(=O)c2ccc(N)cc2)ncn1 [sulfamono-methoxine] (Biolog plate: PM17, well positions: C9-12)",1.4 ± 0.25
11,"C1COCCOCCOCCOCCOCCO1 [18-crown-6 ether] (Biolog plate: PM20, well positions: D9-12)",1.53 ± 0.55
12,"NC[C@@H]1O[C@H](O[C@H]2[C@@H](O)[C@H](O[C@@H]3[C@@H](O)[C@H](N)C[C@H](N)[C@H]3O[C@H]3O[C@H](CN)[C@@H](O)[C@H](O)[C@H]3N)O[C@@H]2CO)[C@H](N)[C@@H](O)[C@@H]1O [Neomycin] (Biolog plate: PM11, well positions: F9-12)",1.31 ± 0.23
13,"CC1(C)S[C@@H]2[C@H](NC(=O)COc3ccccc3)C(=O)N2[C@H]1C(=O)O.CN(C)[C@@H]1C(O)=C(C(=O)NCN2CCN(CCO)CC2)C(=O)[C@@]2(O)C(O)=C3C(=O)c4c(O)cccc4[C@@](C)(O)[C@H]3C[C@@H]12 [Penimepicycline] (Biolog plate: PM12, well positions: B5-8)",1.27 ± 0.3
14,"NCC(=O)O [Glycine] (Biolog plate: PM13, well positions: F5-8)",1.39 ± 0.27
15,"NC[C@H]1O[C@H](O[C@H]2[C@H](O)[C@@H](O[C@H]3O[C@H](CO)[C@@H](O)[C@H](N)[C@H]3O)[C@H](N)C[C@@H]2N)[C@H](N)C[C@@H]1O [Tobramycin] (Biolog plate: PM12, well positions: F1-4)",1.52 ± 0.67
16,"O=c1[nH]c(=O)n([C@H]2C[C@H](O)[C@@H](CO)O2)cc1C(F)(F)F [trifluorothymidine] (Biolog plate: PM18, well positions: B1-4)",1.09 ± 0.28
17,"O=C(N[C@H](CO)[C@H](O)c1ccc([N+](=O)[O-])cc1)C(Cl)Cl [Chloramphenicol] (Biolog plate: PM14, well positions: F1-4)",1.87 ± 1.1

# Reference: the supplement of paper PMC9942566
